From PubChem
An excerpt weighted towards active compounds, which were near 7.3% of everything screened.
HCV inh = HCV inhibition; 3.4% of 340,000 active; Potency, µM (top dose mostly 41.8 µM), for inactives: at the highest dose activity change, negative = inhibition, most hits filed as inhibitors; Huh7.5.1 HCVcc-Cre infection, luciferase reporter, 44 h; AID 651820; active = well fitted inhibition curve with a large enough effect; inconclusive = small, poorly fitted or top-dose-only effect, or another doubt; inactive = no such curve, though single readings can be large or run the other way; also: potency is read from the fitted curve at half-maximal effect
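Infectious HCV cell culture screen: compound-treated cells (1,000/well, pre-plated 4 h) are infected with HCVcc-Cre at roughly 0.5 moi and grown 44 h. Infection is quantified by luciferase signal after 15 min substrate incubation at room temperature.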
VACV Venus inh = inhibitors of vaccinia virus (Venus reporter); Potency, µM (titrated, usually from 36.5 µM), for the others: top-dose activity change, negative = inhibition, hits mostly inhibitors; Vaccinia virus Venus reporter expression, fluorescence; 0.46% of 330,000 active; AID 720580; calls by dose curve; tested in A549 cells; also: potency is read from the fitted curve at half-maximal effect; nearly all actives have a fitted effect of over 30% in size
HCMV antiviral = human cytomegalovirus inhibition | activity change, negative = inhibition, % at 57.5 µM | HFF cells, HCMV-luciferase reporter, 72 h; active compounds read low | 4.5% of 410,000 active; in the data active = activity change below about -60%; inconclusive = no clear call, values can overlap the other calls; inactive = above about -39%
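Inhibition of viral replication was scored as loss of reporter luminescence in HFFs infected with HCMV-luciferase (MOI 1 PFU/cell) for 72 h; compounds tested at 2 doses, normalized to buffer and Salinomycin controls.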
VACV mCherry inh = vaccinia inhibition (mCherry reporter); Vaccinia virus mCherry reporter infection, fluorescence; Potency, µM (titrated, usually from 36.5 µM), inactives show at the highest dose activity change, negative = inhibition, most hits filed as inhibitors; 0.63% of 310,000 active; AID 720579; calls by dose curve; tested in A549 cells; also: potency is read from the fitted curve at half-maximal effect; nearly all actives have a fitted effect of over 35% in size
FMDV inh = blocks foot and mouth disease virus | Potency, µM (top dose mostly 57.9 µM), for the others: at the highest dose activity change, negative = inhibition, hits mostly inhibitors | FMDV antiviral cell-based qHTS | 1.2% of 410,000 active; calls by dose curve; tested in HEK293T cells; also: read-out not given here; potency is read from the fitted curve at half-maximal effect; nearly all actives have a fitted effect of over 45% in size
Numbers without * were called inactive; i = inactive; u = inconclusive; x = no result given; [ ] = remark or other dose. % is scaled to controls: 0 for no effect and ±100 for the full control effect.

SMILES	HCV inh	VACV Venus inh	HCMV antiviral	VACV mCherry inh	FMDV inh
Cc1ccccc1CNC(=O)C(=O)NCC(c1ccco1)S(=O)(=O)c1ccc(F)cc1 (stereo unspecified)	x	-12%	-19	-14%	-29%
CN1C(=O)C(Cc2nc3ccccc3c(=O)n2-c2ccccc2)c2ccccc21 (stereo unspecified)	15%	x	-23	x	-15%
CN1CCN(CC(C)(C)NS(=O)(=O)c2ccccc2)CC1	2%	-2%	-61*	-10%	-14%
CCOC(=O)c1c(C)oc2c1c(C=NCc1ccccn1)c(O)c1ccccc12	4.5µM*	-10%	-32	-4%	-22%
Cc1nn2c(=O)cc(COC(=O)c3cccc(NC(=O)COc4ccccc4C)c3)nc2s1	x	-7%	u	-4%	2.8µM*
O=C(c1cccnc1)C1CCCN(Cc2ccc3c(c2)CN(C(=O)c2ccc4[nH]ccc4c2)CCO3)C1 (stereo unspecified)	x	10%	x	-2%	-10%
Cc1ccc(Nc2c3c(nc4nncn24)CCC3)cc1C	x	-13%	-88*	-31%	-27%
O=c1c2ccccc2[nH]c(=S)n1CCCN1CCN(c2ccccc2)CC1	-21%	7%	-67*	u	-30%
COc1cccc(NC(=O)N(C)C[C@H]2OCc3ccccc3-c3c(n(C)c4ccccc34)C(=O)N([C@H](C)CO)C[C@H]2C)c1	x	x	-22	x	x
Cc1ccc(CNC(=O)c2sc3nc(C)cc(C)c3c2-n2cccc2)cc1	x	-17%	-16	-12%	-3%
O=C1NC[C@H](Cc2ccccc2)N(C[C@@H]2CCCN2C[C@H](Cc2ccccc2)N2C[C@H](Cc3ccccc3)N(CC3CCCCC3)C(=O)C2=O)C1=O	x	-14%	-10	7%	3%
CC(=O)Nc1cccc(-c2csc(NCc3ccccc3)n2)c1	-21%	x	-16	x	2%
O=C(COC(=O)c1ccc(S(=O)(=O)N2CCCC2)cc1)Nc1cccnc1Cl	-5%	-16%	-6	i	-8%
O=C(CSc1nnc(-c2cc(-c3cccs3)nc3ccccc23)o1)NC1CCCCC1	4%	u	u	x	-16%
Cc1cc(C)c2nc3nc(C)c(C)cc3c(N)c2c1	-30%	u	-99*	u	-13%
Cc1c(OCC(=O)NCCCN2CCCC2=O)ccc2c3c(c(=O)oc12)CCC3	0%	x	u	x	-7%
Cc1ccc(Cl)cc1S(=O)(=O)N1CCC(C(=O)NC2CCN(Cc3ccccc3)CC2)CC1	u	0%	-72*	-19%	-14%
CCC(=O)Nc1ccc(N2CCOCC2)c(S(=O)(=O)Nc2ccc(OC)cc2)c1	-29%	0%	-31	-4%	106%
CCCc1cc(=O)[nH]c(Nc2cc(Cl)cc(Cl)c2)n1	x	u	-106*	u	u
COc1ccc(C2c3ccsc3CCN2C(=O)NC(C)(C)C)cc1 (stereo unspecified)	22µM*	x	-39	x	-16%
COc1cccc(C(=O)Nc2ccc3c(cc2=O)[C@@H](NC(C)=O)CCc2cc(OC)c(OC)c(OC)c2-3)c1	32µM*	x	x	x	u
COc1ccc2cc(C(=O)NCc3ccccc3CN3CCCC3)ccc2c1	7.1µM*	x	-33	x	-27%
C[C@H](CO)N1C[C@H](C)[C@H](CN(C)Cc2ccc(-c3ccccc3)cc2)Oc2ccc(NS(=O)(=O)c3ccccc3)cc2CC1=O	u	10µM*	x	u	u
Cc1ccccc1-n1nc(CO)c(C(=O)NCc2cccs2)n1	x	-10%	-40	-7%	-19%
CN1CCN(c2ccccc2NC(=O)c2ccc(Br)o2)CC1	u	-11%	-22	x	-14%
SMILES	HCV inh	VACV Venus inh	HCMV antiviral	VACV mCherry inh	FMDV inh
COc1cccc(C(=O)Oc2cc3c4c(c2)C(C)=CC(C)(C)N4C(=O)C3=O)c1	u	-17%	-77*	i	x
Cc1nn2c(NCc3ccccn3)c3c(nc2c1-c1ccccc1)CCC3	-67%	u	-83*	10µM*	u
O=C(NCc1cccnc1)c1cc(Sc2ccc(F)cc2F)nc2ccccc12	10µM*	-24%	-64*	-19%	u
CCOc1cc(-c2nc(-c3ccc(-c4ccc(C)cc4)nc3OC)no2)cc(OCC)c1OCC	x	1%	-2	0%	3%
Nc1nc(N)c2cc([N+](=O)[O-])ccc2n1	u	-26%	-14	u	-12%
O=C(Cc1ccccn1)c1ccc(Cl)cc1	-6%	-1%	-68*	-1%	46%
O=C(NNc1c([N+](=O)[O-])cc(C(F)(F)F)cc1[N+](=O)[O-])c1ccco1	4%	x	-11	x	32µM*
CCOC(=O)N1CCN(CC(O)COCCC23CC4CC(CC(C4)C2)C3)CC1 (stereo unspecified)	-3%	-3%	-62*	x	u
COc1ccccc1/C=N/Nc1cc(C)nc(N2CCOCC2)n1	-28%	x	36	x	-9%
COc1ccc(C)cc1Nc1n[n+](-c2ccccc2)c(-c2ccc(OC)c(OC)c2OC)s1	10%[8.37 µM]	-10%	u	u	u
COC(=O)c1ccc(O)cc1	24%	-3%	4	-12%	10%
O=S(=O)(c1cc(F)ccc1F)N1CCN(c2ncnc3ccccc23)CC1	3.2µM*	x	u	x	10µM*
COc1cc(-c2cc(C)c3cccc(OC)c3n2)cc2c1OCCN(C(=O)Cn1nc(C)cc1C)C2	x	-1%	x	-7%	15%
COc1ccccc1C(=O)Nc1nc2nc(C)c(Cc3ccccc3)c(=O)n2[nH]1	x	-12%	13	-4%	-11%
CCOC(=O)[C@]12Cc3ccc(C)cc3[C@H]1N(C1CCCCC1)C(=O)c1ccccc12	x	u	-101*	u	6.3µM*
CCN(CC)CC(=O)Nc1ccc(-c2ccc(NC(=O)CN(CC)CC)c(OC)c2)cc1OC	1.8µM*	-20%	-12	-27%	0%
CCn1ncc(/C=C/C(=O)Nc2c(C)nn(Cc3ccc(Cl)cc3Cl)c2C)c1C	u	-28%	-103*	-17%	-28%
c1ccc2c(c1)ncn2-c1ncnc2sc3c(c12)CCCC3	-5%	x	-64*	x	0%
COC(=O)Cn1c(=O)c2c(nc3n2CCCN3Cc2ccccc2)n(C)c1=O	-3%	-4%	-24	-3%	1%
Cc1ccc(NC(=O)c2sc3nc4c(cc3c2N)CN(Cc2ccccc2)CC4)cc1	x	u	-63*	u	-20%
CCN1CC(=O)Nc2cc(S(=O)(=O)N3CCOCC3)ccc21	-6%	2%	-60*	-12%	-13%
CCOC(=O)N1CCC(NC(=O)c2cnn(-c3cccc(F)c3)c2-n2cccc2)CC1	x	-10%	0	-5%	u
CCOC(=O)C1CCCN(c2c(C(=O)c3ccc(C)cc3)cnc3ccc(OCC)cc23)C1 (stereo unspecified)	x	-19%	u	-19%	u
BrC(=C\c1ccccc1)/C=N/n1cnnc1	10µM*	u	-99*	u	u
Cc1ccc(NC(=O)N2CCN(Cc3ccc4c(c3)OCO4)CC2)cc1	x	-19%	4	-22%	-4%
COc1ccc(C(=O)NCC(=O)N=Nc2c(O)n(C)c3ccccc23)cc1OC	-20%	x	-61*	x	-9%
